Values joined by “and” are separate entries in the source; they are usually repeats but may differ in a detail not shown here. Identical values can stand only once. Measured potencies and affinities stand elsewhere.
Experiments:
Staphylococcus aureus = conditions: Concentration 32 ug.mL-1; ASSAY_TEST Inhibition of Bacterial Growth; detection method Absorption (OD600); MEDIA CAMHB; plate type 384well; NBS; CORNING #3640; time 18 hr
Escherichia coli = conditions: Concentration 32 ug.mL-1, ASSAY_TEST Inhibition of Bacterial Growth, detection method Absorption (OD600), MEDIA CAMHB, plate type 384well, NBS, CORNING #3640, time 18 hr

NNC(=O)c1cn(Cc2ccccc2)c2ccccc12
Inhibition (Staphylococcus aureus): 1.65% | Inhibition (Escherichia coli): 1.53%

COc1ccc2c(c1)cc(C[N+](C)(C)C)n2C.[I-]
Inhibition (Staphylococcus aureus): 13.5% | Inhibition (Escherichia coli): 12.23%

N#Cc1cc(C#N)c(N2C3CCC2CC3)nc1N
Inhibition (Staphylococcus aureus): -1.36% | Inhibition (Escherichia coli): 10.18%

Cc1ccc(S(=O)(=O)N2[C@H]3CC[C@@H]2CC3)cc1
Inhibition (Staphylococcus aureus): 28.46% | Inhibition (Escherichia coli): -2.06%

CN(C)C(=O)Oc1ccc(CCl)c2cccnc12
Inhibition (Staphylococcus aureus): 22.39% | Inhibition (Escherichia coli): -10.05%

CCOC(=O)c1cn(Cc2ccccc2)c2ccccc12
Inhibition (Staphylococcus aureus): 3.83% | Inhibition (Escherichia coli): -2.16%

C#CCN1CCc2nc3nc(OC)c(C#N)cc3c(N)c2C1
Inhibition (Staphylococcus aureus): 26.45% | Inhibition (Escherichia coli): -2.8%

Cl.ClCCN1CCCC1
Inhibition (Staphylococcus aureus): 22.74% | Inhibition (Escherichia coli): 7.3%

C#CCN(C)Cc1cc2cc(OCCCC3CCN(Cc4ccc(OC(=O)N(C)C)c5ncccc45)CC3)ccc2n1C
Inhibition (Staphylococcus aureus): 11.25% | Inhibition (Escherichia coli): -10.82%

CCOc1nc2nc(C)c(C(=O)O)cc2c(-c2ccccc2)c1C#N
Inhibition (Staphylococcus aureus): 17.86% | Inhibition (Escherichia coli): -10.47%

COc1ccc(C=C(C#N)C#N)cc1OC
Inhibition (Staphylococcus aureus): 14.77% | Inhibition (Escherichia coli): 13.47%

CN1CC=C(c2cccn2C)CC1.Cl
Inhibition (Staphylococcus aureus): 10.31% | Inhibition (Escherichia coli): 19.65%

CCOC(=O)C1=C(OC)OC(=O)CC1c1ccccc1 (configuration not stated)
Inhibition (Staphylococcus aureus): 39.56% | Inhibition (Escherichia coli): -6.33%

NNCCCc1c[nH]c2ccccc12.O=C(O)/C=C/C(=O)O
Inhibition (Staphylococcus aureus): 18.22% | Inhibition (Escherichia coli): 27.72%

NNC(=O)c1cccnc1 [NICOTINIC ACID HYDRAZIDE]
Inhibition (Staphylococcus aureus): 11.6% | Inhibition (Escherichia coli): 15.76%

CN1CC=C(c2cccn2C)CC1
Inhibition (Staphylococcus aureus): 10.32% | Inhibition (Escherichia coli): 19%

C#CCN1CCc2nc3nc(Cl)c(C#N)cc3c(N)c2C1
Inhibition (Staphylococcus aureus): 26.25% | Inhibition (Escherichia coli): -10.74%

CCOC(=O)C1=C(C)OC(=O)CC1c1ccccc1 (configuration not stated)
Inhibition (Staphylococcus aureus): 23.21% | Inhibition (Escherichia coli): -9.36%

N#CC(C#N)=Cc1ccc(Cl)cc1
Inhibition (Staphylococcus aureus): 7.12% | Inhibition (Escherichia coli): 5.89%

C#CCN1CCc2nc(N)c(C#N)c(-c3ccccc3)c2C1
Inhibition (Escherichia coli; 32 ug/mL): -14.9% and -16.29%

N#CCC(=O)c1ccccc1
Inhibition (Staphylococcus aureus): 30.68% | Inhibition (Escherichia coli): 18.52%

[N-]=[N+]=NCC(=O)c1ccc(Br)cc1
Inhibition (Staphylococcus aureus): 26.38% | Inhibition (Escherichia coli): 9.41%

Cc1ccc(C=C(C#N)C#N)cc1
Inhibition (Staphylococcus aureus): 8.41% | Inhibition (Escherichia coli): 8.38%

Cl.ClCCN1CCCCC1
Inhibition (Staphylococcus aureus): 28.78% | Inhibition (Escherichia coli): 20.05%

CCOC(=O)C1=C(C)NC(=O)CC1c1ccccc1 (configuration not stated)
Inhibition (Staphylococcus aureus): 39.69% | Inhibition (Escherichia coli): -3.27%

C#CCN(C)Cc1cc2cc(OC(=O)N(C)C)ccc2n1C
Inhibition (Staphylococcus aureus): -2.15% | Inhibition (Escherichia coli): -5.14%

O=C(N1[C@H]2CC[C@@H]1C(c1nnn[nH]1)C2)C(F)(F)F (some centres not stated)
Inhibition (Staphylococcus aureus): 26.59% | Inhibition (Escherichia coli): -6.69%

O=C(CBr)NCc1ccccc1
Inhibition (Staphylococcus aureus): 46.96% | Inhibition (Escherichia coli): 14.62%

OCC(Cc1cnc[nH]1)NCc1ccccc1 (configuration not stated)
Inhibition (Staphylococcus aureus): 6.92% | Inhibition (Escherichia coli): 2.95%

CC1CC(=O)Nc2nc3c(c(N)c21)CCCC3 (configuration not stated)
Inhibition (Staphylococcus aureus): 27.94% | Inhibition (Escherichia coli): -10.32%

CCOC(=O)c1cc2cc(OC(=O)NC3CCN(Cc4ccccc4)CC3)ccc2[nH]1
Inhibition (Staphylococcus aureus): 20.68% | Inhibition (Escherichia coli): -6.09%

Cc1nc(N)c(C#N)cc1C(=O)O
Inhibition (Staphylococcus aureus): 4.41% | Inhibition (Escherichia coli): -9.15%

C#CCN(C)Cc1cc2cc(OCc3ccc(OC(=O)N(C)C)c4ncccc34)ccc2n1C
Inhibition (Staphylococcus aureus): 7.52% | Inhibition (Escherichia coli): -14.26%

Cc1ccccc1C=C(C#N)C#N
Inhibition (Staphylococcus aureus): 3.49% | Inhibition (Escherichia coli): 0.38%

C#CCN1CCc2nc3ncccc3c(N)c2C1.Cl
Inhibition (Staphylococcus aureus): 20.08% | Inhibition (Escherichia coli): -15.24%

Nc1c2c(nc3ccccc13)CCN(Cc1ccccc1)C2
Inhibition (Staphylococcus aureus): 9.97% | Inhibition (Escherichia coli): 1.56%

Nc1c2c(nc3c1C(c1ccccc1)CC(=O)N3)CCCC2 (configuration not stated)
Inhibition (Staphylococcus aureus): 28.94% | Inhibition (Escherichia coli): 0.15%

CNCc1cn(C)c2ccc(OC)cc12.Cl
Inhibition (Staphylococcus aureus): 14.24% | Inhibition (Escherichia coli): 17.26%

COc1cc(C2C(C#N)=C(N)Oc3c2ccc2ccccc32)cc(OC)c1OC (configuration not stated)
Inhibition (Staphylococcus aureus): 6.42% | Inhibition (Escherichia coli): 8.07%

From ChEMBL document CHEMBL4513135, “CO-ADD screening of IQOG CSIS (Spain) compounds”
